# Experimental data as given in PubChem BioAssay (NCATS).
# Values joined by “and” are separate entries in the source; they are usually repeats but may differ in a detail not shown here. Equal entries are not always repeated. A number with no mark means an inactive call. Records with an inconclusive call do not appear. Active and inactive are the calls of the source. Unless noted, the call rests on the fitted dose curve; in most records, active means well fitted curve in either direction with a large enough effect (not every such curve was filed as active); inconclusive means small, poorly fitted or top-dose-only effect, or another doubt; inactive means flat fitted curve, though single readings scatter.
# Key:
# [1] = AP1 Signaling Pathway (AID 357); details: ME-180 AP-1-bla reporter, EGF-induced, beta-lactamase ratio, 5 h;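 further: ME-180 reporter cells stimulated with EGF at its EC50 level; on the % scale 0 is the no-effect control and ±100 the full control effect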
# How it was run: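 Read-out was the 460nm/530nm emission ratio (excitation 405nm) after CCF4 loading for 2.5 hours at room temperature. Cells carried an AP-1-driven beta-lactamase reporter, were stimulated with EC50 EGF plus compound for 5 hours, and AC50 values came from titrations.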
# [2] = molecular target: Cytochrome P450 1A2 (Homo sapiens) (UniProt P05177); assay: p450-cyp1a2 (AID 410; calls by dose curve; further: potency means the concentration at half of the fitted maximal effect;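 on activity change, negative = inhibition: -100% = full effect of reference inhibitor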)
# How it was run: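 Human CYP1A2 (20nM) demethylated Luciferin-ME at its Km (100uM) in 100mM KPO4. After 10 min compound preincubation, NADPH regeneration ran the reaction 60 min at room temperature. Luciferin was read by luminescence, normalized to 57 uM furafylline.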
# [3] = Cell Viability - BJ (AID 421; calls by dose curve;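 further: potency means the concentration at half of the fitted maximal effect; cells exposed to compound for 40 hours at 37 °C before readout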); details: BJ fibroblast viability, qHTS
# How it was run: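 Cytotoxicity as drop in intracellular ATP (CellTiter-Glo, 20 min RT) after 40 hr compound exposure of BJ fibroblasts at 37 °C. Titrations scaled between DMSO and 100 uM tamoxifen, Hill-fitted for AC50.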
# [4] = Cell Viability - Jurkat (AID 426;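 active means dose-dependent loss of cell ATP signal giving a full or clear fitted curve, ranked by lower potency value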; further: potency means the concentration at half of the fitted maximal effect); details: qHTS
# How it was run: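 Jurkat (clone E6-1, human T-cell leukemia) cells, 5000/well in complete medium, were exposed to compound for 40 hr at 37 °C. Viability was read as intracellular ATP by CellTiter-Glo luminescence; AC50 came from Hill fits of concentration-response data.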
# [5] = Cell Viability - Hek293 (AID 427;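 active means compounds whose dose-response curve shows a full or clear partial loss of cell viability, called from curve shape rather than a numeric limit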;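 further: potency means the concentration at half of the fitted maximal effect; cells exposed to compound for 40 hours at 37 °C before reading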); details: qHTS
# How it was run: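 Luminescent ATP content (CellTiter-Glo, 20 min at room temperature) was measured after a 40 hr, 37 °C compound exposure of HEK293 cells. AC50 values came from Hill-equation fits of qHTS concentration-response data normalized to DMSO and 100 uM tamoxifen.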
# [6] = Cell Viability - HepG2 (AID 433; calls by dose curve;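 further: potency means the concentration at half of the fitted maximal effect; potency for ATP loss meaning cytotoxicity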); details: qHTS
# How it was run: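 Read-out is luciferase-based quantitation of cellular ATP as a measure of viable HepG2 cells after 40 h treatment at 37 °C. Signal decrease is scaled between DMSO-only and 100 uM tamoxifen controls, with AC50 fitted by the Hill equation.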
# [7] = Cell Viability - MRC5 (AID 434; calls by dose curve;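 further: potency means the concentration at half of the fitted maximal effect; potency reflects cytotoxicity seen as loss of intracellular ATP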); details: MRC5 lung fibroblast viability, qHTS
# How it was run: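 qHTS cytotoxicity in human lung fibroblast MRC5 cells; 40 hr treatment, 37 °C; cellular ATP by luciferase luminescence; DMSO = 0%, 100 uM tamoxifen = 100% inhibition; Hill-fit AC50.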
# [8] = NFAT Signaling Pathway (AID 444); details: Jurkat NFAT-bla M1, carbachol, beta-lactamase ratio, 5 h;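 further: carbachol stimulus at about its EC50 of 1 µM final; on the % scale 0 is the no-effect control and ±100 the full control effect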
# How it was run: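 Read-out: CCF4 FRET ratio (460 nm/530 nm) after 1 h RT dye loading, used for %activity and AC50 from titration series. Cells: Jurkat NFAT-β-lactamase/M1 line, treated with compound plus 1 uM carbachol for 5 h, 37 °C.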
# [9] = Stat Signaling Pathway (AID 446); details: ME-180 SIE beta-lactamase reporter, IL-6 stimulated, 5 h; at 17.2 µM (top of the series) unless noted;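 further: ME-180 cervical cancer cells given 40 pM IL-6 alongside compound; SIE-controlled beta-lactamase reporter measured as 460/530 nm FRET emission ratio; on the % scale 0 is the no-effect control and ±100 the full control effect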
# How it was run: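 Reporter line: ME-180 cervical carcinoma, SIE-beta-lactamase. Treatment: compound with 40 pM IL-6, 5 hrs, 37 C, in low-serum OPTI-MEM with 10 mM HEPES pH 7.3. Detection: 460/530 nm fluorescence.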
# [10] = molecular target: Glucocorticoid receptor (Homo sapiens) (UniProt P04150); assay: GR-GFP Redistribution (AID 450;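 active means compounds whose dose series gives a full or clear partial fitted curve of increased nuclear translocation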; further: potency means the concentration at half of the fitted maximal effect); details: U2OS GR-GFP nuclear translocation, laser cytometry, 2 h
# [11] = at 17.2 µM (top of the series) unless noted
# Sequence of Cytochrome P450 1A2 (Homo sapiens) (P05177 whole entry, looked up): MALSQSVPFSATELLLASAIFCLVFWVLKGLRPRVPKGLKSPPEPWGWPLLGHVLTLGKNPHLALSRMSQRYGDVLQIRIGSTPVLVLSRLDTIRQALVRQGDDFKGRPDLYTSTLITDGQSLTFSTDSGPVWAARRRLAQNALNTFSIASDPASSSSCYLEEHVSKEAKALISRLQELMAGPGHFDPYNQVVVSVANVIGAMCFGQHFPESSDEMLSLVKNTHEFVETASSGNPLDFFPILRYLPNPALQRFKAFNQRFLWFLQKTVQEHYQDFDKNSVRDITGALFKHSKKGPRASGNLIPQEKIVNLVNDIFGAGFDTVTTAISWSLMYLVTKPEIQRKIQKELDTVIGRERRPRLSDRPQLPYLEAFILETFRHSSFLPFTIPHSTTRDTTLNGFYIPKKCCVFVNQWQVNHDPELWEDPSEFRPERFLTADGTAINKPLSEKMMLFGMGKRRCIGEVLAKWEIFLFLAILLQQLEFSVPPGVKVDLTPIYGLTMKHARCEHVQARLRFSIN
# Sequence of Glucocorticoid receptor (Homo sapiens) (P04150 whole entry, looked up): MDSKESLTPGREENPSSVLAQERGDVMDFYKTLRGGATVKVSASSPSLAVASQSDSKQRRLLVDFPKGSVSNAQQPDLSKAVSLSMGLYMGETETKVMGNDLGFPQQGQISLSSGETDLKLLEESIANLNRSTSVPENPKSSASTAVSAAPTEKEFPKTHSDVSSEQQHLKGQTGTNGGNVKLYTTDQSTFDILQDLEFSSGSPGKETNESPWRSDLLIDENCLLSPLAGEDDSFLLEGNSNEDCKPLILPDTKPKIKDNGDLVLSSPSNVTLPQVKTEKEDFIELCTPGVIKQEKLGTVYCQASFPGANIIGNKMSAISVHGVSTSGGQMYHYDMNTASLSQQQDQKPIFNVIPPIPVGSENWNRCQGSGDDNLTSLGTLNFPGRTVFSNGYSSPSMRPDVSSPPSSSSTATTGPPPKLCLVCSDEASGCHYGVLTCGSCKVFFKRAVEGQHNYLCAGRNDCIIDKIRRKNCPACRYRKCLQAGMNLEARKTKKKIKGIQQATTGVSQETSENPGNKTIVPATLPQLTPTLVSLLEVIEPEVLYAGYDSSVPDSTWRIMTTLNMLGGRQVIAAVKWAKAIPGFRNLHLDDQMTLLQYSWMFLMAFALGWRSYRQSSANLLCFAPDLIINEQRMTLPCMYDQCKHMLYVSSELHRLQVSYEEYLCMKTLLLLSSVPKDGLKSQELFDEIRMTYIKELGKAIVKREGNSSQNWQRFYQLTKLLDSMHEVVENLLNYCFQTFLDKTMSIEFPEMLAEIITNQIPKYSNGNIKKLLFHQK
smiles,measurement,setting,value
Cc1nnc(NS(=O)(=O)c2ccc(N)cc2)s1,"activity change, negative = inhibition",[1]; [11],7.08% and 5.89%
same,Potency,[2],inactive
same,Potency,[3],> 92 µM
same,Potency,[4],> 92 µM
same,Potency,[5],> 92 µM
same,Potency,[6],> 92 µM
same,Potency,[7],> 92 µM
same,"activity change, negative = inhibition",[8]; [11],16.1% and -9.52%
same,"activity, negative = inhibition",[9],0.539% and 1.42%
CCOC(=O)c1ccc(OC(=O)CCCCCN=C(N)N)cc1,"activity change, negative = inhibition",[1]; [11],1.04%
same,Potency,[2],12.6 µM (active) and 15.8 µM (active)
same,"activity, negative = inhibition",[9],-23.2%
N[C@@H](Cc1ccc(O)c(O)c1)C(=O)O,"activity change, negative = inhibition",[1]; at 17.2 µM (top of the series),-2.87%
same,"activity change, negative = inhibition",[1]; at 38 µM (top of the series),-2.2%
same,Potency,[2],inactive
same,"activity change, negative = inhibition",[8]; at 17.2 µM (top of the series),1.41%
same,"activity change, negative = inhibition",[8]; at 38 µM (top of the series),18.2%
same,"activity, negative = inhibition",[9],4.83%
same,Potency,[10],> 46 µM and > 20.6 µM
COc1ccc2cc3[n+](cc2c1OC)CCc1cc2c(cc1-3)OCO2,"activity change, negative = inhibition",[1]; [11],10.1%
same,Potency,[2],5.01 µM (active)
same,Potency,[3],> 92 µM
same,Potency,[7],> 92 µM
same,"activity, negative = inhibition",[9],-1.52%
same,Potency,[10],> 20.6 µM
Nc1ccc(S(=O)(=O)Nc2ccccn2)cc1,"activity change, negative = inhibition",[1]; [11],-6.81% and -4.21%
same,Potency,[2],inactive
same,"activity change, negative = inhibition",[8]; [11],-3.78% and -28.1%
same,"activity, negative = inhibition",[9],-7.68% and -0.177%
same,Potency,[10],> 20.6 µM
COc1cc(NS(=O)(=O)c2ccc(N)cc2)nc(OC)n1,"activity change, negative = inhibition",[1]; [11],1.62% and 1.87%
same,Potency,[2],inactive
same,"activity change, negative = inhibition",[8]; [11],-19.2%
same,"activity, negative = inhibition",[9],9.03% and -4.46%
same,Potency,[10],> 20.6 µM
CCCOc1ccc(C(=O)OCCN(CC)CC)cc1N,"activity change, negative = inhibition",[1]; [11],5.39%
same,Potency,[2],5.01 µM (active)
same,"activity change, negative = inhibition",[8]; [11],-19.1%
same,"activity, negative = inhibition",[9],1.44%
same,Potency,[10],> 20.6 µM
CCc1cc(C(N)=S)ccn1,"activity change, negative = inhibition",[1]; [11],-4.73%
same,Potency,[3],> 92 µM
same,Potency,[4],> 92 µM
same,Potency,[5],> 92 µM
same,Potency,[6],> 92 µM
same,Potency,[7],> 92 µM
same,"activity change, negative = inhibition",[8]; [11],5.86%
same,"activity, negative = inhibition",[9],-6.82%
same,Potency,[10],> 20.6 µM
CC(=O)[C@H]1CC[C@H]2[C@@H]3CCC4=CC(=O)CC[C@]4(C)[C@H]3CC[C@]12C,"activity change, negative = inhibition",[1]; [11],1.43%
same,Potency,[3],> 92 µM
same,Potency,[5],48.5 µM (active)
same,Potency,[6],> 92 µM
same,Potency,[7],> 92 µM
same,"activity change, negative = inhibition",[8]; [11],-29.5%
same,"activity, negative = inhibition",[9],2.68%
Cc1cccc(Nc2ccncc2S(=O)(=O)NC(=O)NC(C)C)c1,"activity change, negative = inhibition",[1]; [11],-9.3%
same,Potency,[2],inactive
same,"activity change, negative = inhibition",[8]; [11],-2.46%
same,"activity, negative = inhibition",[9],-16.6%
same,Potency,[10],> 20.6 µM
COc1ccc2c(c1)c(CC(=O)OCC(=O)O)c(C)n2C(=O)c1ccc(Cl)cc1,"activity change, negative = inhibition",[1]; [11],-9.7% and -8.22%
same,Potency,[2],inactive
same,"activity change, negative = inhibition",[8]; [11],2.54% and 1.97%
same,"activity, negative = inhibition",[9],1.57% and -16%
same,Potency,[10],> 20.6 µM
Cc1ncc([N+](=O)[O-])n1CCO,"activity change, negative = inhibition",[1]; [11],7.25% and 11.7%
same,Potency,[2],inactive
same,Potency,[3],> 92 µM
same,Potency,[4],> 92 µM
same,Potency,[5],> 92 µM
same,Potency,[6],> 92 µM
same,Potency,[7],> 92 µM
same,"activity change, negative = inhibition",[8]; [11],-4.16% and -8.01%
same,"activity, negative = inhibition",[9],4.79% and 0.586%
